Records with an inconclusive call do not appear. The source made the active and inactive calls. The calls were made as follows: active = hit-call score of the fitted dose curve at least 0.9, where 1 is the maximum; inconclusive = response in the unintended direction; inactive = score below 0.9.
Molecular target: human MAP Kinase-Activated Protein Kinase 2 (MAPKAPK2), MAPKAPK2 (gene 9261) (UniProt P49137)
Test: NVS_ENZ_hMAPKAPK2: NovaScreen (NVS) Enzymatic Assay for human MAP Kinase-Activated Protein Kinase 2 (MAPKAPK2) (AID 2283178)
Procedure, shortened: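 Chemicals screened in duplicate at 25 uM, then to 50 uM top concentration in concentration-response, against recombinant human MAPKAPK2; substrate conversion read 1 hr post-dosing by fluorescence after electrophoretic mobility-shift separation, loss-of-signal relative to DMSO.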

Sequence of human MAP Kinase-Activated Protein Kinase 2 (MAPKAPK2), MAPKAPK2 (gene 9261) (P49137 whole entry, looked up): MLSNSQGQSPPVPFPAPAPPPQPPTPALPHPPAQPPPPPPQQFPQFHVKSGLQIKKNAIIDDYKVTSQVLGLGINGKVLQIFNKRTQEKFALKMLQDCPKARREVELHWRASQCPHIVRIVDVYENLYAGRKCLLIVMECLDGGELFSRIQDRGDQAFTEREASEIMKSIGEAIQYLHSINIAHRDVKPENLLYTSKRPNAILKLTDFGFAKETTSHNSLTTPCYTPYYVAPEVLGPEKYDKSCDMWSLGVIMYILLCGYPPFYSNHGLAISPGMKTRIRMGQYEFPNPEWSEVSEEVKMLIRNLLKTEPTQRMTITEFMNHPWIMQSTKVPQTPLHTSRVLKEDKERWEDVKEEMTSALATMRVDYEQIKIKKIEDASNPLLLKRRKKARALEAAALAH

| Compound | outcome |
| --- | --- |
| CC[C@H](c1ccc(O)cc1)[C@@H](CC)c1ccc(O)cc1 | inactive |
| OC1CCC(C2CCCCC2)CC1 (stereo not given) | inactive |
| OCCC(F)(F)C(F)(F)C(F)(F)C(F)(F)C(F)(F)C(F)(F)C(F)(F)C(F)(F)F | inactive |

Molecular target: human Phosphodiesterase 4A1 (PDE4A1), PDE4A (gene 5141) (UniProt P27815)
Sequence (P27815 whole entry, looked up): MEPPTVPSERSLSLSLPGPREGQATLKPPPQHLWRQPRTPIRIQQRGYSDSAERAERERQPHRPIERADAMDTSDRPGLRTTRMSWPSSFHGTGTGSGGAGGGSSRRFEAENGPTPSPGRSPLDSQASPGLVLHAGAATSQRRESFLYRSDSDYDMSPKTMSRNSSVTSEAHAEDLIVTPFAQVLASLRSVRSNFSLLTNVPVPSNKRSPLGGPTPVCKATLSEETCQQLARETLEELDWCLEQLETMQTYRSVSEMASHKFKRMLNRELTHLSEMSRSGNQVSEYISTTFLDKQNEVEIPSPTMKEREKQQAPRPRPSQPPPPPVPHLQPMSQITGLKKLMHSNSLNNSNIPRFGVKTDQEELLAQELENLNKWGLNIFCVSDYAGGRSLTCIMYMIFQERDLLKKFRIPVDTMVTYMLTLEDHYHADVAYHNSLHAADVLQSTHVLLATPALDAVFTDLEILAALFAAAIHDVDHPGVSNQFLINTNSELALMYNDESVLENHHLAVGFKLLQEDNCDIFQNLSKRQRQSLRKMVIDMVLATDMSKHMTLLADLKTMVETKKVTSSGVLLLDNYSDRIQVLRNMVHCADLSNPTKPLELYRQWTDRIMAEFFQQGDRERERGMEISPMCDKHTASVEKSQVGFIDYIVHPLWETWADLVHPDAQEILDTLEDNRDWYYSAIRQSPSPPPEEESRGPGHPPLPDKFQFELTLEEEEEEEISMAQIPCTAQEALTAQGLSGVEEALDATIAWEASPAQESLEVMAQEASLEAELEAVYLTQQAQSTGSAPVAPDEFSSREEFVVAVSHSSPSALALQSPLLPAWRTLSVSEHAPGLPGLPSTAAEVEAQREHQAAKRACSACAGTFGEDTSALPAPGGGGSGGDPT
Test: NVS_ENZ_hPDE4A1: NovaScreen (NVS) Enzymatic Assay for human Phosphodiesterase 4A1 (PDE4A1) (AID 2283191)
Method: (§1) NVS_ENZ_hPDE4A1 is a biochemical, single-readout assay that uses extracted gene-proteins in a cell-free assay. Measurements were taken 1 hour after chemical dosing in a 384-well plate.NVS_ENZ_hPDE4A1 is one of one assay component(s) measured or calculated from the NVS_ENZ_hPDE4A1 assay. It is designed to make measurements of enzyme activity, a form of enzyme reporter, as detected with fluorescence intensity signals by Fluorescence and electrophoretic mobility shift technology.Data from the assay component NVS_ENZ_hPDE4A1 was analyzed into 1 assay endpoint. This assay endpoint, NVS_ENZ_hPDE4A1, was analyzed in the positive analysis fitting direction relative to DMSO as the negative control and baseline of activity. Using a type of enzyme reporter, loss-of-signal activity can be used to understand changes in the enzymatic activity as they relate to the gene PDE4A. Furthermore, this assay endpoint can be referred to as a primary readout, because this assay has produced multiple assay endpoints where this one serves a enzymatic activity function. To generalize the intended target to other relatable targets, this assay endpoint is annotated to the esterase intended target family, where the subfamily is phosphodiesterase.
(§2) Binding assays used specific radioligands (tritiated, iodinated) with non-radioactive competitive displacement ligands in agonist or antagonist protocols (as indicated) and various reference compounds and inhibitors to titrate specific binding to receptors and transporters. Most enzyme assays (CYPs, kinases, phosphatases, proteases, HDACs) used recombinant protein and specific substrates (fluorescence mostly, some colorimetric and radioactive) and inhibitors, followed by a biochemical separation of substrate and product. All assays for the biochemical HTS were initially run in duplicate at a single concentration (10 uM for CYP450 assays and 25 uM for all others). Assay-chemical combinations meeting a pre-defined threshold (e.g., 30% inhibition and other criteria defined below) were then run in singleton concentration-response format with maximum concentration of 20 uM for CYPs and 50 uM for all others. Each assay was run with positive and negative controls, and concurrent controls on every plate. The follow-up (secondary) screen tested active chemical-pairs in concentration series, as well as a few additional assays not tested in the primary screen, some selected negative inactives, and several cases re-run in the concentration series for confirmatory purposes.

| Compound | AC50 | outcome |
| --- | --- | --- |
| NC(=O)N(O)[C@@H]1C=C[C@H](Oc2cccc(Oc3ccc(F)cc3)c2)C1 | 23 µM (active) | – |
| CCCCCCCCCCCCCCCS(=O)(=O)Oc1ccccc1 | – | inactive |
| CCc1nn(C2CCCCC2)c2cc(C3(C#N)CCC(C(=O)O)CC3)ccc12 (stereo not given) | 0.00229 µM (active) | – |
| c1ccc2cc3c(ccc4ccccc43)cc2c1 | – | inactive |

Molecular target: human Phosphodiesterase 5 (PDE5), PDE5A (gene 8654) (UniProt O76074)
Test: NVS_ENZ_hPDE5: NovaScreen (NVS) Enzymatic Assay for human Phosphodiesterase 5 (PDE5) (AID 2283194)
Procedure, shortened: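 Screening began in duplicate at 25 uM, with actives taken into concentration-response. Enzyme activity of recombinant PDE5 toward its substrate was measured at 1 h by fluorescence mobility-shift detection, relative to DMSO controls.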

| Compound | outcome |
| --- | --- |
| CCc1nn(C2CCCCC2)c2cc(C3(C#N)CCC(C(=O)O)CC3)ccc12 (stereo not given) | inactive |
| OCCC(F)(F)C(F)(F)C(F)(F)C(F)(F)C(F)(F)C(F)(F)F | inactive |
| COC(=O)CCCCC(=O)OC | inactive |
| CC(O)CO (stereo not given) | inactive |
| CCCCCCC(=O)O | inactive |

Molecular target: human Protein Phosphatase, Mg2+/Mn2+ Dependent 1A (PPM1A), PPM1A (gene 5494) (UniProt P35813)
Sequence (P35813 whole entry, looked up): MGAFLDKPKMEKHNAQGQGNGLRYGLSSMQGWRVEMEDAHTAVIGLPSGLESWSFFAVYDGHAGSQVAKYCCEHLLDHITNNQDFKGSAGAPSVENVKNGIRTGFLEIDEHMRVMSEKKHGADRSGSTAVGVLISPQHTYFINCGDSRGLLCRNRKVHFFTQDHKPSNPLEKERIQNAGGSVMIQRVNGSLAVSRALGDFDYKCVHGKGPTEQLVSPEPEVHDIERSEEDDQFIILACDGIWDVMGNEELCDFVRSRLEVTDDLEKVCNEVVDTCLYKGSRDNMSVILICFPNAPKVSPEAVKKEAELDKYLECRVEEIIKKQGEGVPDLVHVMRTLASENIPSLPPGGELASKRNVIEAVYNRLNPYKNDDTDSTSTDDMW
Test: NVS_ENZ_hPPM1A: NovaScreen (NVS) Enzymatic Assay for human Protein Phosphatase, Mg2+/Mn2+ Dependent 1A (PPM1A) (AID 2283198)
Method: as §1, with “NVS_ENZ_hPPM1A” for “NVS_ENZ_hPDE4A1”, “plate.NVS_ENZ_hPPM1A” for “plate.NVS_ENZ_hPDE4A1”, “NVS_ENZ_hPPM1A,” for “NVS_ENZ_hPDE4A1,”, “PPM1A.” for “PDE4A.”, “phosphatase” for “esterase”, “serine/threonine phosphatase.” for “phosphodiesterase.”
as §2

| Compound | outcome |
| --- | --- |
| NC(=O)N(O)[C@@H]1C=C[C@H](Oc2cccc(Oc3ccc(F)cc3)c2)C1 | inactive |
| COC(=O)CCCCC(=O)OC | inactive |
| CCCOc1sc(C(=O)N2CCC(c3cc(CN)ccc3F)CC2)c(C)c1Br | inactive |
| CCCCCCC(=O)O | inactive |

Molecular target: Serine/threonine-protein phosphatase PP1-alpha catalytic subunit (Homo sapiens) (UniProt P62136)
Sequence (P62136 whole entry, looked up): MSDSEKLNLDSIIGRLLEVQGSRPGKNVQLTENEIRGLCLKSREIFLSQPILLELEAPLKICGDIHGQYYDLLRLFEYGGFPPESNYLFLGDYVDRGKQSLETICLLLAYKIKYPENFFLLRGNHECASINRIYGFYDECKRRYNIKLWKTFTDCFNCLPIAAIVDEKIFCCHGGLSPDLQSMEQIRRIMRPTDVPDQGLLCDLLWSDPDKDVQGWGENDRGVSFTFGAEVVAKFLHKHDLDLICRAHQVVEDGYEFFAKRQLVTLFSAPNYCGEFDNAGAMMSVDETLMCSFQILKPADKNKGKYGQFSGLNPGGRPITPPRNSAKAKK
Test: NVS_ENZ_hPPP1CA: NovaScreen (NVS) Enzymatic Assay for human Protein Phosphatase 1 Aatalytic subunit Alpha (PPP1CA) (AID 2283200)
Procedure, shortened: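 Chemicals were first screened in duplicate at 25 uM, and those passing threshold (e.g. 30% inhibition) were run as concentration series to 50 uM. Cell-free recombinant protein, 1.33 h read, fluorescent substrate/product mobility-shift detection, normalised to DMSO.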

| Compound | outcome |
| --- | --- |
| CCCCOCCO | inactive |
| CN1CCC[C@H]1c1cccnc1 | inactive |
| CCCOC(=O)c1ccc(O)cc1 | inactive |
| CC(C)(C)c1cccc(C(C)(C)C)c1O | inactive |
